In PubChem BioAssay AID1159580 (chemical genetic matrix, 2015):
“And” between values parts separate entries of the source, which are not always exact repeats. Equal entries are not always repeated. In all, about 5,500 compounds went through this assay and about 2,000 (36%) were called active. Roughly 18% stayed inconclusive and do not appear here. No stated cut-off is given here; in the data, active means normalized growth mostly below about 0.91 (no sharp cut-off); inconclusive means no clear call, values can overlap the other calls; inactive means mostly above about 0.92. Some of the results follow.

Test: chemical genetic growth profiling, strain panel (AID 1159580);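 further: tested at 20 µM; growth read once vehicle control cultures reached saturation at 30 °C; 1 = growth at the plate median or of vehicle wells; lower values mean less growth of the strain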
Details: S. cerevisiae deletion strains, growth OD

Measured: normalized growth

NC[C@H]1O[C@H](O[C@H]2[C@H](O)[C@@H](O[C@H]3O[C@H](CO)[C@@H](O)[C@H](N)[C@H]3O)[C@H](N)C[C@@H]2N)[C@H](N)[C@@H](O)[C@@H]1O
inactive: locus YAL021C, strain ccr4, hits give low values 0.999 | locus YAL026C, strain drs2, hits give low values 0.992 | locus YAL030W, strain snc1, hits give low values 0.996 | locus YBL061C, strain skt5, hits give low values 0.992 | locus YBR009C, strain hhf1, hits give low values 1.03 | locus YBR021W, strain FUR4, hits give low values 0.902 | locus YBR023C, strain chs3, hits give low values 1 | locus YBR171W, strain sec66, hits give low values 0.989 | locus YBR229C, strain ROT2, hits give low values 0.995 | locus YBR231C, strain swc5, hits give low values 0.997 | locus YBR279W, strain paf1, hits give low values 0.993 | locus YCL011C, strain gbp2, hits give low values 0.998 | locus YCL016C, strain dcc1, hits give low values 1.01 | locus YCL029C, strain bik1, hits give low values 0.977 | locus YCL061C, strain MRC1, hits give low values 0.993 | locus YCL069W, strain vba3, hits give low values 0.989 | locus YCR088W, strain abp1, hits give low values 0.992 | locus YDL005C, strain med2, hits give low values 0.992 | locus YDL035C, strain GPR1, hits give low values 0.99 | locus YDL040C, strain nat1, hits give low values 0.997 | locus YDL074C, strain BRE1, hits give low values 0.955 | locus YDL101C, strain DUN1, hits give low values 0.991 | locus YDL185W, strain tfp1, hits give low values 0.95 | locus YDL192W, strain arf1, hits give low values 1 | locus YDR001C, strain nth1, hits give low values 0.989 | locus YDR069C, strain doa4, hits give low values 0.99 | locus YDR101C, strain arx1, hits give low values 0.943 | locus YDR137W, strain rgp1, hits give low values 1.01 | locus YDR150W, strain NUM1, hits give low values 0.98 | locus YDR159W, strain sac3, hits give low values 0.983 | locus YDR162C, strain NBP2, hits give low values 1.01 | locus YDR195W, strain ref2 0.937 | locus YDR297W, strain sur2, hits give low values 0.986 | locus YDR318W, strain mcm21, hits give low values 1 | locus YDR334W, strain swr1, hits give low values 0.985 | locus YDR335W, strain msn5, hits give low values 0.994 | locus YDR388W, hits give low values 0.98 | locus YDR392W, strain spt3, hits give low values 1.04 | locus YDR502C, strain sam2, hits give low values 1.01 | locus YEL003W, strain gim4, hits give low values 0.991 | locus YEL037C, strain rad23, hits give low values 1 | locus YEL061C, strain CIN8 (second series), hits give low values 0.982 | locus YEL061C, strain CIN8, hits give low values 0.996 | locus YER015W, strain faa2, hits give low values 1 | locus YER016W, strain bim1, hits give low values 0.988 | locus YER110C, hits give low values 0.957 | locus YER111C, strain swi4, hits give low values 0.998 | locus YER155C, strain BEM2 (second series), hits give low values 0.993 | locus YER155C, strain BEM2, hits give low values 0.994 | locus YER167W, strain BCK2, hits give low values 1 | locus YFR010W, strain ubp6, hits give low values 0.987 | locus YGL078C, strain dbp3, hits give low values 0.99 | locus YGL086W, strain mad1, hits give low values 0.952 | locus YGL167C, strain pmr1, hits give low values 1 | locus YGL173C, strain kem1, hits give low values 0.99 | locus YGL227W, strain vid30, hits give low values 0.984 | locus YGL240W, strain doc1, hits give low values 0.985 | locus YGL248W, strain PDE1, hits give low values 1.02 | locus YGL253W, strain hxk2, hits give low values 0.993 | locus YGR078C, strain PAC10, hits give low values 1.01 | locus YGR135W, strain pre9, hits give low values 1.01 | locus YGR252W, strain gcn5, hits give low values 1.18 | locus YHR013C, strain ard1, hits give low values 1 | locus YHR027C, strain rpn1, hits give low values 0.989 | locus YHR030C, strain SLT2, hits give low values 0.978 and 1.08 | locus YHR079C, strain IRE1 (second series), hits give low values 0.974 | locus YHR079C, strain IRE1, hits give low values 1.07 | locus YHR094C, strain hxt1, hits give low values 0.992 | locus YHR129C, strain ARP1, hits give low values 0.997 | locus YHR142W, strain chs7, hits give low values 0.991 | locus YHR200W, strain rpn10, hits give low values 0.98 | locus YIL066C, strain RNR3, hits give low values 0.99 | locus YIL073C, strain SPO22, hits give low values 0.915 | locus YIL125W, strain kgd1, hits give low values 0.974 | locus YIR030C, strain dcg1, hits give low values 1 | locus YJL092W, strain hpr5, hits give low values 0.986 | locus YJL095W, strain BCK1 (second series), hits give low values 0.994 | locus YJL095W, strain BCK1, hits give low values 1.04 and 1.07 | locus YJL115W, strain asf1, hits give low values 0.988 | locus YJL129C, strain trk1, hits give low values 0.988 | locus YJL134W, strain LCB3, hits give low values 0.976 | locus YJL154C, strain vps35, hits give low values 0.994 | locus YJL164C, strain tpk1, hits give low values 1 | locus YJL166W, strain qcr8, hits give low values 0.996 | locus YJL168C, strain set2, hits give low values 0.984 | locus YJL187C, strain SWE1 (second series), hits give low values 1.01 | locus YJR043C, strain POL32, hits give low values 1.01 | locus YJR066W, strain TOR1, hits give low values 1.02 | locus YKL009W, strain mrt4, hits give low values 0.97 | locus YKL068W, hits give low values 0.966 | locus YKL085W, strain MDH1 (second series), hits give low values 0.993 | locus YKL085W, strain MDH1, hits give low values 0.993 | locus YKL160W, strain elf1, hits give low values 0.994 | locus YKR001C, strain vps1, hits give low values 0.986 | locus YKR026C, strain gcn3, hits give low values 0.984 | locus YKR091W, strain srl3, hits give low values 0.983 | locus YLL001W, strain dnm1, hits give low values 0.988 | locus YLL026W, hits give low values 1 | locus YLL041C, strain sdh2, hits give low values 1.01 | locus YLR027C, strain aat2, hits give low values 0.999 | locus YLR039C, strain RIC1, hits give low values 1.01 | locus YLR058C, strain SHM2, hits give low values 0.999 | locus YLR102C, strain apc9, hits give low values 0.973 | locus YLR113W, strain HOG1, hits give low values 1.04 | locus YLR221C, strain rsa3, hits give low values 0.997 | locus YLR258W, strain gsy2, hits give low values 0.995 | locus YLR262C, strain YPT6 (second series), hits give low values 1.02 | locus YLR262C, strain YPT6, hits give low values 0.984 | locus YLR268W, strain sec22, hits give low values 0.959 | locus YLR320W, strain mms22, hits give low values 1 | locus YLR330W, strain CHS5, hits give low values 0.984 | locus YLR342W, strain FKS1 (second series), hits give low values 0.999 | locus YLR342W, strain FKS1, hits give low values 0.988 | locus YLR357W, strain rsc2, hits give low values 0.992 | locus YLR370C, strain arc18, hits give low values 1.02 | locus YLR371W, strain rom2, hits give low values 0.996 | locus YLR384C, strain iki3, hits give low values 1.01 | locus YLR418C, strain cdc73, hits give low values 1.06 | locus YML016C, strain PPZ1, hits give low values 0.992 | locus YML032C, strain rad52, hits give low values 1.04 | locus YML120C, strain ndi1, hits give low values 0.994 | locus YML124C, strain tub3, hits give low values 0.991 | locus YMR058W, strain fet3, hits give low values 0.997 | locus YMR078C, strain ctf18, hits give low values 1.01 | locus YMR125W, strain sto1, hits give low values 1.01 | locus YMR129W, hits give low values 0.99 | locus YMR205C, strain PFK2, hits give low values 1 | locus YMR223W, strain ubp8, hits give low values 1.02 | locus YMR231W, strain pep5, hits give low values 0.997 | locus YMR263W, strain SAP30, hits give low values 0.992 | locus YMR307W, strain GAS1, hits give low values 1.16 | locus YNL067W, strain RPL9B, hits give low values 1.01 | locus YNL071W, strain lat1, hits give low values 0.998 | locus YNL183C, strain NPR1, hits give low values 1.02 | locus YNL209W, strain ssb2, hits give low values 0.992 | locus YNL233W, strain BNI4, hits give low values 1.01 | locus YNL248C, strain rpa49, hits give low values 1 | locus YNL250W, strain rad50, hits give low values 0.96 | locus YNL271C, strain bni1, hits give low values 0.997 | locus YNL298W, strain CLA4, hits give low values 0.984 | locus YNL307C, strain MCK1, hits give low values 0.981 | locus YNL322C, strain KRE1 (second series), hits give low values 1 | locus YNR049C, strain mso1, hits give low values 1.02 | locus YNR052C, strain pop2, hits give low values 1 | locus YOL012C, strain htz1 1.19 | locus YOL147C, strain pex11, hits give low values 0.989 | locus YOR001W, strain rrp6, hits give low values 1.01 | locus YOR061W, strain CKA2, hits give low values 1 | locus YOR069W, strain VPS5, hits give low values 0.986 | locus YOR070C, strain gyp1, hits give low values 1.01 | locus YOR080W, strain dia2, hits give low values 1 | locus YOR083W, strain WHI5, hits give low values 1.01 | locus YOR106W, strain vam3, hits give low values 1.02 | locus YOR136W, strain idh2, hits give low values 0.972 | locus YOR184W, strain ser1, hits give low values 0.972 | locus YOR231W, strain MKK1, hits give low values 1.04 | locus YOR265W, strain rbl2, hits give low values 1 | locus YOR270C, strain vph1, hits give low values 0.968 | locus YOR290C, strain snf2, hits give low values 1 | locus YOR316C, strain cot1, hits give low values 0.978 | locus YPL051W, strain arl3, hits give low values 1 | locus YPL055C, strain LGE1, hits give low values 1.01 | locus YPL078C, strain atp4, hits give low values 1.02 | locus YPL106C, strain sse1, hits give low values 1.01 | locus YPL240C, strain hsp82, hits give low values 0.988 | locus YPL256C, strain CLN2, hits give low values 1.08 | locus YPR119W, strain clb2, hits give low values 0.993 | locus YPR141C, strain kar3, hits give low values 0.982 | locus YPR163C, strain tif3, hits give low values 0.998 | locus YPR167C, strain met16, hits give low values 0.991 | strain wtn01, hits give low values 0.948
